# Results: the supplement of paper PMC8728848
# Shown is part of a subset that was picked to be rich in the strongest signals.
# Tests used:
# Assay in all cases: glycan array binding signal (z-score within array); higher = stronger binding
# Settings in all cases: glycan notation: IUPAC condensed, linker removed
# [1] = target: Gal(b1-4)GlcNAc(b1-2)[Gal(b1-4)GlcNAc(b1-4)]Man(a1-3)[Gal(b1-4)GlcNAc(b1-2)[Gal(b1-4)GlcNAc(b1-6)]Man(a1-6)]Man(b1-4)GlcNAc(b1-4)GlcNAc
# Procedure, shortened: (§1)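 From the Consortium for Functional Glycomics database, 3228 arrays were curated, keeping only those whose protein sequence was available. Binding is given as a within-array Z-score averaged across arrays sharing a protein sequence and across linkers. Negative Z-scores can be read as non-binding.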
# [2] = target: Gal(b1-4)GlcNAc(b1-2)[Gal(b1-4)GlcNAc(b1-6)]Man(a1-6)[Gal(b1-4)GlcNAc(b1-2)Man(a1-3)]Man(b1-4)GlcNAc(b1-4)[Fuc(a1-6)]GlcNAc
# Procedure, shortened: as §1
# [3] = target: Gal(b1-4)GlcNAc(b1-3)Gal(b1-3)GlcNAc
# Procedure, shortened: as §1
# [4] = target: Gal(b1-4)GlcNAc(b1-3)Gal(b1-4)GlcNAc(b1-2)Man(a1-3)[Gal(b1-4)GlcNAc(b1-3)Gal(b1-4)GlcNAc(b1-2)Man(a1-6)]Man(b1-4)GlcNAc(b1-4)[Fuc(a1-6)]GlcNAc
# Procedure, shortened: as §1
# [5] = target: Gal(b1-4)GlcNAc(b1-3)Gal(b1-4)GlcNAc(b1-3)Gal(b1-4)GlcNAc
# Procedure, shortened: as §1
# [6] = target: Gal(b1-4)GlcNAc(b1-3)Gal(b1-4)GlcNAc(b1-3)Gal(b1-4)GlcNAc(b1-2)Man(a1-3)[Gal(b1-4)GlcNAc(b1-3)Gal(b1-4)GlcNAc(b1-3)Gal(b1-4)GlcNAc(b1-2)Man(a1-6)]Man(b1-4)GlcNAc(b1-4)GlcNAc
# Procedure, shortened: as §1
# [7] = target: Gal(b1-4)GlcNAc(b1-3)Gal(b1-4)GlcNAc(b1-3)Gal(b1-4)GlcNAc(b1-2)Man(a1-3)[Gal(b1-4)GlcNAc(b1-3)Gal(b1-4)GlcNAc(b1-3)Gal(b1-4)GlcNAc(b1-2)Man(a1-6)]Man(b1-4)GlcNAc(b1-4)[Fuc(a1-6)]GlcNAc
# Procedure, shortened: as §1
# [8] = target: Gal(b1-4)GlcNAc(b1-3)Gal(b1-4)GlcNAc(b1-3)Gal(b1-4)GlcNAc(b1-3)Gal(b1-4)GlcNAc(b1-2)Man(a1-3)[Gal(b1-4)GlcNAc(b1-3)Gal(b1-4)GlcNAc(b1-3)Gal(b1-4)GlcNAc(b1-3)Gal(b1-4)GlcNAc(b1-2)Man(a1-6)]Man(b1-4)GlcNAc(b1-4)[Fuc(a1-6)]GlcNAc
# Procedure, shortened: as §1
# [9] = target: Gal(b1-4)GlcNAc(b1-3)Gal(b1-4)GlcNAc(b1-3)Gal(b1-4)GlcNAc(b1-3)Gal(b1-4)GlcNAc(b1-3)Gal(b1-4)GlcNAc(b1-2)Man(a1-3)[Gal(b1-4)GlcNAc(b1-3)Gal(b1-4)GlcNAc(b1-3)Gal(b1-4)GlcNAc(b1-3)Gal(b1-4)GlcNAc(b1-3)Gal(b1-4)GlcNAc(b1-2)Man(a1-6)]Man(b1-4)GlcNAc(b1-4)GlcNAc
# Procedure, shortened: as §1
# [10] = target: Gal(b1-4)GlcNAc(b1-3)Gal(b1-4)GlcNAc(b1-3)Gal(b1-4)GlcNAc(b1-3)Gal(b1-4)GlcNAc(b1-3)Gal(b1-4)GlcNAc(b1-3)Gal(b1-4)GlcNAc(b1-2)Man(a1-3)[Gal(b1-4)GlcNAc(b1-3)Gal(b1-4)GlcNAc(b1-3)Gal(b1-4)GlcNAc(b1-3)Gal(b1-4)GlcNAc(b1-3)Gal(b1-4)GlcNAc(b1-3)Gal(b1-4)GlcNAc(b1-2)Man(a1-6)]Man(b1-4)GlcNAc(b1-4)GlcNAc
# Procedure, shortened: as §1
# [11] = target: Gal(b1-4)GlcNAc(b1-3)Gal(b1-4)GlcNAc(b1-3)[Gal(b1-4)GlcNAc(b1-3)Gal(b1-4)GlcNAc(b1-6)]GalNAc
# Procedure, shortened: as §1
# [12] = target: Gal(b1-4)GlcNAc(b1-6)GalNAc
# Procedure, shortened: as §1
# Gal3S4S(b1-4)GlcNAc = target: Gal3S4S(b1-4)GlcNAc
# Procedure, shortened: as §1
# Gal4S6S(b1-4)GlcNAc = target: Gal4S6S(b1-4)GlcNAc
# Procedure, shortened: as §1
# GalNAc6S(b1-4)GlcNAc = target: GalNAc6S(b1-4)GlcNAc
# Procedure, shortened: as §1
# [13] = target: GlcNAc6S(b1-3)Gal(b1-4)GlcNAc
# Procedure, shortened: as §1
# [14] = target: Man(a1-2)Man(a1-3)[Man(a1-2)Man(a1-6)]Man
# Procedure, shortened: as §1
# [15] = target: Man(a1-2)Man(a1-3)[Man(a1-2)Man(a1-6)]Man(a1-6)[Man(a1-2)Man(a1-2)Man(a1-3)]Man(b1-4)GlcNAc(b1-4)GlcNAc
# Procedure, shortened: as §1
# Man(b1-4)GlcNAc = target: Man(b1-4)GlcNAc
# Procedure, shortened: as §1
# Neu5Ac(a2-3)Gal = target: Neu5Ac(a2-3)Gal
# Procedure, shortened: as §1
# [16] = target: Neu5Ac(a2-3)Gal(b1-3)GlcNAc(b1-4)Gal(b1-4)Glc
# Procedure, shortened: as §1
# [17] = target: Neu5Ac(a2-3)Gal(b1-3)[GlcNAc(b1-6)]GalNAc
# Procedure, shortened: as §1
# Neu5Ac(a2-3)Gal(b1-4)Glc = target: Neu5Ac(a2-3)Gal(b1-4)Glc
# Procedure, shortened: as §1
# [18] = target: Neu5Ac(a2-3)Gal(b1-4)GlcNAc(b1-2)Man(a1-3)[Neu5Ac(a2-6)Gal(b1-4)GlcNAc(b1-2)Man(a1-6)]Man(b1-4)GlcNAc(b1-4)GlcNAc
# Procedure, shortened: as §1
# [19] = target: Neu5Ac(a2-3)Gal(b1-4)GlcNAc(b1-6)[Gal(b1-3)]GalNAc
# Procedure, shortened: as §1
# [20] = target: Neu5Ac(a2-3)[Neu5Ac(a2-6)]GalNAc
# Procedure, shortened: as §1
# [21] = target: Neu5Ac(a2-6)Gal(b1-4)GlcNAc(b1-2)Man(a1-3)[Gal(b1-4)GlcNAc(b1-2)Man(a1-6)]Man(b1-4)GlcNAc(b1-4)GlcNAc
# Procedure, shortened: as §1
# [22] = target: Neu5Gc(a2-3)Gal(b1-4)GlcNAc(b1-3)Gal(b1-4)GlcNAc(b1-2)Man(a1-3)[Neu5Gc(a2-3)Gal(b1-4)GlcNAc(b1-3)Gal(b1-4)GlcNAc(b1-2)Man(a1-6)]Man(b1-4)GlcNAc(b1-4)GlcNAc
# Procedure, shortened: as §1
binder,measurement,setting,value
PX14343H-pdi-506-26-506 (Parabacteroides distasonis) (protein) QPTGTMTTDSKLTSKESALALTNSAYLKNTVFNKMTPGWGCNTILLLEYMTGKATSENSQSNYKDFQDLLVSDRSLYIEDWWQDCYAGIANCNLALQKLGEFENLDASLVNGYMAEVKFMRALYYFYLVRIFGDVPKITTVQSELGELQVSRAPVKEIYDEIIIPDLLEAEQSDLAFSDHTGRVSMGAVKALLADVYLTYAGYPLQGGKSYYAESAKRSLEVIKSNEYTLFTDYESLRLPSQNNKGEFIYQVQFSLNKRHNESVRIFLPSRSGISAYDLEYGSLIPTKEFVESFEKGDKRTEEKQYFFTNYKGHPSKFSPGAAELEFMDLNGYYIYKFFDQVAVDNTAKSDLNWSVYRYTDVLLMYAEAQVNADGTPNQQSIDIVNQIRGRAGLAPFKQTNASAFLEEVWDQRYFDLCYENKMWFDMLRTRKIRDDKSGEYVDFIGYKTNWGKVYTETQLLFPIPLSERQANPNLTQNQGY,glycan array binding signal (z-score),[1],-0.221
same,glycan array binding signal (z-score),[2],0.886
same,glycan array binding signal (z-score),[3],-0.366
same,glycan array binding signal (z-score),[4],6.92
same,glycan array binding signal (z-score),[5],-0.114
same,glycan array binding signal (z-score),[6],3.24
same,glycan array binding signal (z-score),[7],6.72
same,glycan array binding signal (z-score),[8],0.292
same,glycan array binding signal (z-score),[9],0.552
same,glycan array binding signal (z-score),[10],4.45
same,glycan array binding signal (z-score),[11],0.311
same,glycan array binding signal (z-score),[12],-0.235
same,glycan array binding signal (z-score),Gal3S4S(b1-4)GlcNAc,-0.293
same,glycan array binding signal (z-score),Gal4S6S(b1-4)GlcNAc,-0.505
same,glycan array binding signal (z-score),GalNAc6S(b1-4)GlcNAc,0.278
same,glycan array binding signal (z-score),[13],-0.337
same,glycan array binding signal (z-score),[14],-0.49
same,glycan array binding signal (z-score),[15],-0.329
same,glycan array binding signal (z-score),Man(b1-4)GlcNAc,-0.406
same,glycan array binding signal (z-score),Neu5Ac(a2-3)Gal,-0.52
same,glycan array binding signal (z-score),[16],-0.388
same,glycan array binding signal (z-score),[17],-0.522
same,glycan array binding signal (z-score),Neu5Ac(a2-3)Gal(b1-4)Glc,-0.335
same,glycan array binding signal (z-score),[18],4.89
same,glycan array binding signal (z-score),[19],-0.127
same,glycan array binding signal (z-score),[20],-0.483
same,glycan array binding signal (z-score),[21],2.9
same,glycan array binding signal (z-score),[22],-0.486
